“And” between values parts separate entries of the source, which are not always exact repeats. Equal entries are not always repeated. Results filed as inconclusive are left out. The source made the active and inactive calls. Unless noted, the call rests on the fitted dose curve; in most records, active means well fitted curve in the direction sought with a large enough effect; inconclusive means small, poorly fitted or top-dose-only effect, or another doubt; inactive means no such curve, though single readings can be large; an effect the other way counts as inactive or inconclusive.
Legend:
[1] = qHTS for Inhibitors of the Functional Ribonucleoprotein Complex (vRNP) of Lassa (LASV) Arenavirus: LASV Primary Screen - GLuc reporter signal (AID 1347082; calls by dose curve; tested in HEK293 reporter line; further: nearly all actives have a fitted effect of over 60% in size; further: potency means the concentration at half of the fitted maximal effect)
[2] = qHTS for Inhibitors of the Functional Ribonucleoprotein Complex (vRNP) of Lassa (LASV) Arenavirus: Viability assay - alamar blue signal for LASV Primary Screen (AID 1347083; calls by dose curve; tested in HEK293 reporter line; further: nearly all actives have a fitted effect of over 80% in size; further: potency means the concentration at half of the fitted maximal effect)
[3] = qHTS for Inhibitors of the Functional Ribonucleoprotein Complex (vRNP) of Lymphocytic Choriomeningitis Arenaviruses (LCMV): Viability assay - alamar blue signal for LCMV Primary Screen (AID 1347085; calls by dose curve; tested in HEK293 reporter line; further: nearly all actives have a fitted effect of over 80% in size; further: potency means the concentration at half of the fitted maximal effect)
[4] = biological target: Nucleoprotein (Lymphocytic choriomeningitis virus (strain Armstrong)) (UniProt P09992); experiment: qHTS for Inhibitors of the Functional Ribonucleoprotein Complex (vRNP) of Lymphocytic Choriomeningitis Arenaviruses (LCMV): LCMV Primary Screen - GLuc reporter signal (AID 1347086; calls by dose curve; further: nearly all actives have a fitted effect of over 70% in size; further: potency means the concentration at half of the fitted maximal effect)
[5] = qHTS of pediatric cancer cell lines to identify multiple opportunities for drug repurposing: Primary screen for TC32 cells (AID 1347089); further: nearly all actives have a fitted effect of over 60% in size; further: potency means the concentration at half of the fitted maximal effect
In short: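 In the primary qHTS, MIPE compounds were tested at 11 concentrations (0.78 nM to 46 µM) and NPC compounds at 8 (0.59 nM to 46 µM) on TC32 cells for 48 h. CellTiter-Glo luminescence gave viability.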

[6] = qHTS of pediatric cancer cell lines to identify multiple opportunities for drug repurposing: Primary screen for DAOY cells (AID 1347090); further: nearly all actives have a fitted effect of over 55% in size; further: potency means the concentration at half of the fitted maximal effect
In short: (§1)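 Viability measured as metabolically active cells via CellTiter-Glo luminescence following 48 hours of compound exposure, 11-point dilutions in confirmatory testing. 500-1,000 cells/well plated 5 hours before dosing; controls were DMSO and 2.3 µM bortezomib.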

[7] = qHTS of pediatric cancer cell lines to identify multiple opportunities for drug repurposing: Primary screen for SJ-GBM2 cells (AID 1347091); further: potency means the concentration at half of the fitted maximal effect
In short: as §1

[8] = qHTS of pediatric cancer cell lines to identify multiple opportunities for drug repurposing: Primary screen for A673 cells (AID 1347092); further: nearly all actives have a fitted effect of over 45% in size; further: potency means the concentration at half of the fitted maximal effect
In short: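 48 h compound exposure, A673, 500-1,000 cells/well, 37 degrees C/5% CO2. MIPE: 11-point, 0.78 nM-46 µM; NPC: 8-point, 0.59 nM-46 µM (final). Readout CellTiter-Glo luminescence after 15 min RT.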

[9] = qHTS of pediatric cancer cell lines to identify multiple opportunities for drug repurposing: Primary screen for SK-N-MC cells (AID 1347093); further: potency means the concentration at half of the fitted maximal effect
In short: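 Metabolically active cells were quantified by ATP-dependent luminescence (CellTiter-Glo, 15 min at room temperature) following 48 h treatment. Cells had been plated at 500-1,000 per well and settled for 5 h beforehand.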

[10] = qHTS of pediatric cancer cell lines to identify multiple opportunities for drug repurposing: Primary screen for BT-37 cells (AID 1347094); further: potency means the concentration at half of the fitted maximal effect
In short: (§2)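 Luminescence from CellTiter-Glo served as readout of metabolically active cells after 48 h compound exposure. Titrations: MIPE 11-point, from 0.78 nM; NPC 8-point, from 0.59 nM (final). Concentration-response curves came straight from the primary screen.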

[11] = qHTS of pediatric cancer cell lines to identify multiple opportunities for drug repurposing: Primary screen for NB-EBc1 cells (AID 1347095); further: potency means the concentration at half of the fitted maximal effect
In short: as §2

[12] = qHTS of pediatric cancer cell lines to identify multiple opportunities for drug repurposing: Primary screen for U-2 OS cells (AID 1347096); further: nearly all actives have a fitted effect of over 50% in size
In short: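 Viability after 48 h compound treatment at 37C, 500-1,000 cells/well, read as ATP luminescence with CellTiter-Glo. Primary screens used 11-point (MIPE, 0.78 nM-46 µM) or 8-point (NPC, 0.59 nM-46 µM) final concentrations; follow-up screens used 11-point dilutions.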

Measured: Potency

Nucleoprotein (Lymphocytic choriomeningitis virus (strain Armstrong)), sequence (P09992 whole entry, looked up): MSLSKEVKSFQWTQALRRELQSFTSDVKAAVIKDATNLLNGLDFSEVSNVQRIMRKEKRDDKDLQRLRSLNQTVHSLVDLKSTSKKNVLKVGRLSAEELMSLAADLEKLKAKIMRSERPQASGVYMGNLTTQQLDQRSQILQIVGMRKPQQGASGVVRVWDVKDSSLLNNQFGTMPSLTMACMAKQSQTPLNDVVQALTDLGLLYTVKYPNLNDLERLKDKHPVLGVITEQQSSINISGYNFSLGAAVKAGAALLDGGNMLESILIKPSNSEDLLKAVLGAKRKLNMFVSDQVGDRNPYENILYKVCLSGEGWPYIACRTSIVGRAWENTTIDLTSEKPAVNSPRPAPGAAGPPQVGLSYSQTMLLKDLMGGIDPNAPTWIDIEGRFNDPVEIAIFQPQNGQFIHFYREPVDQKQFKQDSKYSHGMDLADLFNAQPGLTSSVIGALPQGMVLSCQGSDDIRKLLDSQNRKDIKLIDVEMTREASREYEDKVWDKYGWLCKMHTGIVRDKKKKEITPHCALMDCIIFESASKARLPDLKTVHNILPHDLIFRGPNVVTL

CC(C)(O)C(Cl)(Cl)Cl
inactive: [1] | [2] | [3] | [4] | [5] | [6] | [7] | [8] | [9] | [10] | [11]

CC(C)=CCN1CC[C@@]2(C)c3cc(O)ccc3C[C@@H]1[C@@H]2C
inactive: [1] | [2] | [3] | [4] | [5] | [6] | [11]

COc1cc(N)c(Cl)cc1C(=O)NC1CCN(CCCOc2ccc(F)cc2)CC1OC (stereo not given)
inactive: [1] | [2] | [4]

CC(C)[N+](C)(CCC(C(N)=O)(c1ccccc1)c1ccccc1)C(C)C
inactive: [1] | [2] | [3] | [4] | [5] | [6] | [7] | [8] | [9] | [10] | [11] | [12]

CCOP(=S)(OCC)O/N=C(\C#N)c1ccccc1
inactive: [1] | [2] | [3] | [4] | [5] | [6] | [7] | [8] | [9] | [10] | [11] | [12]

CC(CC(C(N)=O)(c1ccccc1)c1ccccc1)N(C)C (stereo not given)
inactive: [1] | [2] | [3] | [4] | [5] | [6] | [7] | [8] | [9] | [10] | [11] | [12]

CC(CNC1CCCCC1)OC(=O)c1ccccc1 (stereo not given)
inactive: [1] | [2] | [4]

CCN(CC)C(C)C(=O)c1ccccc1 (stereo not given)
inactive: [1] | [2] | [3] | [4] | [5] | [6] | [7] | [8] | [9] | [10] | [11] | [12]

C=CC[C@]1(O)CC[C@H]2[C@@H]3CCC4=CC(=O)CCC4=C3C=C[C@@]21C
inactive: [1] | [2] | [3] | [4] | [5] | [6] | [7] | [8] | [11]

COP(=S)(OC)Oc1ccc(S(N)(=O)=O)cc1
inactive: [1] | [2] | [3] | [4] | [5] | [6] | [7] | [8] | [9] | [10] | [11] | [12]

C[C@@H]1C[C@@H]([C@H](O)CC2CC(=O)NC(=O)C2)C(=O)[C@@H](C)C1
active: [1] 968 nM | [2] 158 nM and 432 nM | [3] 1090 nM | [4] 1370 nM | [5] 664 nM and 523 nM | [6] 1.06 µM and 1.18 µM | [7] 266 nM and 235 nM | [8] 668 nM and 372 nM | [9] 84.1 nM and 74.3 nM | [10] 437 nM and 385 nM | [11] 841 nM and 3.32 µM

Sc1ccccc1Cl
inactive: [1] | [2] | [3] | [4] | [5] | [6] | [7] | [8] | [9] | [10] | [11] | [12]

CCCN(CCC)CCc1c[nH]c2ccccc12
inactive: [1] | [2] | [3] | [4] | [5] | [6] | [7] | [10] | [11] | [12]

CCCCC1C(=O)NC(=O)N(C2CCCCC2)C1=O (stereo not given)
inactive: [1] | [2] | [3] | [4] | [5] | [6] | [7] | [8] | [9] | [10] | [11] | [12]

O=c1n(Cl)c(=O)n(Cl)c(=O)n1Cl
inactive: [1] | [2] | [3] | [4] | [5] | [6] | [7] | [8] | [9] | [10] | [11]

C[C@@H]1O[C@@H](O[C@@H]2C=C3CC[C@@H]4[C@H](CC[C@]5(C)[C@@H](c6ccc(=O)oc6)CC[C@]45O)[C@@]3(C)CC2)[C@H](O)[C@H](O)[C@H]1O
inactive: [1] | [2] | [3] | [4]
active: [5] 3.3 nM | [6] 2.1 nM | [7] 6.7 nM | [8] 2.7 nM | [9] 1 nM | [10] 2.5 nM | [11] 11.9 nM

O=C(CCCCl)c1ccc(F)cc1
inactive: [1] | [2] | [3] | [4] | [5] | [6] | [7] | [8] | [9] | [10] | [11] | [12]

Nc1ccccc1C(=O)OCC(O)CO (stereo not given)
inactive: [1] | [2] | [3] | [4] | [5] | [6] | [7] | [8] | [9] | [10] | [11]

ClCc1cccc(Cl)c1
inactive: [1] | [2] | [3] | [4] | [5] | [6] | [7] | [8] | [9] | [10] | [11] | [12]
